Sampled rows, rich in hits. Any-hit rate of the full collection: about 2.4%.
D2 antagonist = HTS Assay for Allosteric Antagonists of the Human D2 Dopamine Receptor: Primary Screen for Antagonists. inhibition, % at 10 µM. 2% of 340,000 active. AID 485344, 2010. D(2) dopamine receptor (Homo sapiens), P14416. HEK293 TREx D2 cells, calcium flux, dopamine EC80; in the data active = inhibition above about 30%; inactive = below that, where a call was filed; note: 0% is about no effect
Target sequence (P14416 whole entry, looked up): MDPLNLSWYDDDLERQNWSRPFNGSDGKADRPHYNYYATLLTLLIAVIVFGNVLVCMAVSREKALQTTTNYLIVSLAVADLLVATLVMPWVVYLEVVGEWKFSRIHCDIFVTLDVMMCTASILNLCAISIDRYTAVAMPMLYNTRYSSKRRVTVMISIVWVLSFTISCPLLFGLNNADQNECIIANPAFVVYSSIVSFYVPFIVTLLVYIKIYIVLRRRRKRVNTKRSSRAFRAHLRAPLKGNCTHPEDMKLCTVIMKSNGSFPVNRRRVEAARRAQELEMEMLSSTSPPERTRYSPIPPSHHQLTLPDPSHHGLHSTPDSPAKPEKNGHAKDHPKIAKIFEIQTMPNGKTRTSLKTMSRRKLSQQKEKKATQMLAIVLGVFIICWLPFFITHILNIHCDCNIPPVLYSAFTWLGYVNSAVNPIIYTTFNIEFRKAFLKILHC
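Compounds are added to dye-loaded, induced HEK293 T-REx cells coupled to calcium release via D2; after a 3 min kinetic read an EC80 dopamine stimulus is given and fluorescence is recorded for 3 more min.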
D2 PAM-1 = HTS Assay for Positive Allosteric Modulators of the Human D2 Dopamine Receptor: Primary Screen for Potentiators. potentiation, % at 10 µM. D(2) dopamine receptor (Homo sapiens), P14416. HEK293 T-REx D2, calcium flux, EC20 dopamine potentiation. AID 485347, 2010. 0.34% of 340,000 active;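 active = potentiation over 3 SD above the plate norm, cut at about 30% in these data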; note: 0% is about no effect
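Tetracycline-induced Hek293 Trex D2 cells, force-coupled to calcium, loaded with no-wash calcium dye. Compound added with 180 s kinetic read for agonism, then EC20 dopamine and a further 180 s read for potentiation.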
D2 ag-1 = Beta-Arrestin HTS for Positive Allosteric Modulators of the Human D2 Dopamine Receptor: Agonists. D(2) dopamine receptor (Homo sapiens), P14416. DiscoveRx PathHunter D2 beta-arrestin, luminescence, 90 min; 100% = 57 uM dopamine signal. activation, % (test concentration not listed). 0.084% of 360,000 active. AID 624465, 2012; in the data active = activation above about 40%; inconclusive = between about 15% and that limit
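DiscoveRx PathHunter D2 beta-arrestin cells (2,100/well) attached overnight, then compound-stimulated 90 min at 37 C in HBSS/10 mM HEPES/0.1% Tween-20 buffer; beta-galactosidase complementation read by luminescence after 1 h at ambient temperature. Dopamine 57 uM final (EC100) as control.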
D2 ag-2 = HTS Assay for Allosteric Agonists of the Human D2 Dopamine Receptor: Primary Screen for Agonists; D(2) dopamine receptor (Homo sapiens), P14416; HEK293 T-REx D2 cells, calcium flux agonist mode; activation, % at 2 µM; 0.53% of 340,000 active; AID 485358, 2010;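 active = activation over 3 SD above normal in the single-dose calcium agonist read, cut at about 30% in these data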; note: 0% is about no effect
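HEK293 Trex D2 cells, tetracycline-induced, o/n 30 C 5% CO2; no-wash Ca dye, RT 30–90 min; 10-cycle baseline, 23 nl cpd added, kinetic Ca read 180 s; agonist hits = positive Ca response.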
D2 PAM-2 = Beta-Arrestin HTS for Positive Allosteric Modulators of the Human D2 Dopamine Receptor: Potentiators; D(2) dopamine receptor (Homo sapiens), P14416; DiscoveRx D2 beta-arrestin cells, luminescence, 90 min; 100% = 57 uM dopamine signal; potentiation, % (test concentration not listed); 0.23% of 360,000 active; in the data active = potentiation above about 50%; inconclusive = mostly about 30% to 49%
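PathHunter beta-arrestin assay in DiscoveRx D2 cells. Compounds were added with an EC20 of dopamine (50 nM final) for 90 min at 37 deg C. Luminescence was read 1 h after detection reagent, with 57 uM dopamine as the EC100 control.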
Active calls of the source: *; u = inconclusive; x = not tested or not shown.

SMILES	D2 antagonist	D2 PAM-1	D2 ag-1	D2 ag-2	D2 PAM-2
CCCOC(=O)c1ccc(NC(=O)c2nc3nc(C)cc(C)n3n2)cc1	7.8	31.1*	-3.0	-0.7	-7.6
c1ccc(-c2ccccc2OCCCN2CCCC2)cc1	1.5	-27.2	-1.5	0.6	-16.2
CCOc1ccccc1CN1CCN(C/C=C/c2ccc(OC)cc2)CC1CCO (stereo not given)	33.6*	-22.1	-4.3	3.9	-6.6
CC(C)n1c2ccccc2c2nc3ccccc3nc21	-10.2	39.6*	-5.9	-0.7	-18.9
CC(=O)c1cccc(NC(=O)c2ccc3c(c2)CCCC3)c1	32.9*	-30.2	-3.9	0.3	-50.1
CN1CCC(Oc2ccccc2Sc2ccccc2)CC1	32.4*	-17.3	-3.1	1.1	-45.2
Cn1cccc([N+](=O)[O-])c1=O	x	x	-4.5	x	-15.8
CSC1=NSC2=NC(=O)/C(=C/c3coc4ccccc4c3=O)C(=N)N12	-13.2	12.5	0.7	55.2*	-6.5
Cc1nnc(C)c2c(C)n(-c3ccc4ncccc4c3)c(C)c12	32.4*	1.4	2.2	0.3	-2.6
Cn1c(=O)c(NCCc2ccccc2)c2c3c(cccc31)C(=O)c1ccccc1-2	71.7*	-10.8	0.3	87.3*	-6.5
O=C(CSc1ccc(F)cc1)NNC(=O)c1ccccc1Br	24.9	-14.5	-5.1	-0.4	-0.7
Cc1ccc(NC(=O)CSc2nc3nccnc3c(=O)n2CCc2c[nH]c3ccccc23)cc1	x	6.6	x	-0.1	x
CCOC(=O)C1(CCOc2ccccc2)CCN(Cc2ccncc2)CC1	-3.5	-15.4	-6.9	-0.6	-3.1
CC(NCC(O)c1ccc([N+](=O)[O-])cc1)C12CC3CC(CC(C3)C1)C2 (stereo not given)	38.2*	20.1	-6.9	0.2	-7.3
C=C(C)COc1ccc(-c2[nH]ncc2-c2ccccc2)c(O)c1	-5.5	7.4	6.9	-0.3	83.6*
COc1ccc(-n2nnnc2-c2cccc(OC)c2)cc1	35.6*	-2.4	-0.5	0.4	11.6
CC(C)c1cccc(C(C)C)c1NC(=O)c1ccccc1	42.8*	-11.9	-4.2	-1.5	-0.2
COc1ccc2c(c1)c1c(c(=O)n(-c3cc(Cl)ccc3C)c(=O)n1CC(=O)N1CCCC1)n2C	x	x	x	0.2	x
Cc1ccc(CN2C(=O)c3ccccc3S(=O)(=O)c3ccc(C(=O)OCC4CCCO4)cc32)cc1 (stereo not given)	x	9.0	x	0.3	x
COc1ccc(S(=O)(=O)N(C)CC(=O)NCc2ccco2)cc1OC	33.7*	-20.2	-2.1	0.3	-3.6
OCCOCCN1CCN(C(c2ccccc2)c2ccc(Cl)cc2)CC1 (stereo not given)	72.0*	-28.9	-4.0	1.7	-36.0
COCCNC(=O)C(=O)NCC(c1cccnc1)N1CCN(c2ccccc2)CC1 (stereo not given)	x	7.3	x	-0.3	x
COc1cc(/C=N/NC(N)=O)ccc1OC(=O)c1cccs1	-3.3	3.5	4.3	-0.1	0.0
COc1ccc(NS(=O)(=O)c2cccc(NC(=O)NC3CCCCC3)c2)cc1	-9.7	-7.9	-3.4	0.3	-10.6
COc1ccc(N2CCN(CCCNC(=O)C3CCCN(S(=O)(=O)c4c(C)n[nH]c4C)C3)CC2)cc1 (stereo not given)	6.0	21.8	-1.2	-0.4	-7.6
SMILES	D2 antagonist	D2 PAM-1	D2 ag-1	D2 ag-2	D2 PAM-2
CCC(C)NC(=O)CN1C(=O)c2cccnc2Sc2ccccc21 (stereo not given)	x	10.0	x	1.0	x
CC(C)OCCCNC(=O)c1ccc(CN2CCc3ccccc3C2)cc1	44.1*	-21.3	-5.9	-0.4	-25.4
CCN(C(=O)Cn1c(=O)oc2cc(S(=O)(=O)N3CCCCCC3)ccc21)c1cccc(C)c1	x	14.1	x	0.3	x
Cn1c2ccccc2c2c(C(=O)N3CCN(c4ccccn4)CC3)cn(C3CCCC3)c(=O)c21	31.1*	28.9	-0.4	-0.7	-22.4
COc1ccc([N+](=O)[O-])cc1NC(=O)C(C)N1CCCC1 (stereo not given)	30.7*	-11.0	-6.4	-0.5	-24.1
CCc1cccc(C)c1NC(=O)CSc1nc(C)c(C)o1	-7.7	11.4	-1.4	-0.1	-32.5
CNC(=O)c1nn(-c2ccccc2)ccc1=O	-16.1	-4.1	-1.8	0.7	-0.5
O=C1C(Cl)=C(N2CCN(Cc3ccccc3)CC2)C(=O)N1c1ccccc1	36.7*	-10.7	-2.9	-0.5	-15.1
COc1ccc(OCCOC(=O)c2ccc(F)c(S(=O)(=O)N3CCOCC3)c2)cc1	49.2*	3.1	3.3	18.4	-1.2
CCC(C)NC(=O)CSc1nc2cc3c(cc2c(=O)n1CCCCCC(=O)NCc1ccc2c(c1)OCO2)OCO3 (stereo not given)	x	2.6	x	2.9	x
O=C(OCc1ccccc1)C1CCN(S(=O)(=O)c2cccs2)CC1	x	x	-2.6	x	-6.2
COc1ccccc1C1CCN(Cc2ccccc2Cl)CC1	91.9*	-32.5	-0.2	3.0	-14.8
CC1(C)CC(=O)C(=Cc2cn(-c3ccccc3)nc2-c2ccc(Cl)cc2)C(=O)C1	32.3*	5.0	-1.8	-0.3	-7.0
Brc1cccc(-c2nc(-c3ccncc3)no2)c1	40.9*	7.5	-0.8	0.5	-20.5
O=C(NC1CCN(Cc2ccccc2)CC1)c1cccc(Br)c1	98.3*	-26.3	-1.4	-0.1	-13.1
COCCn1c(CCC(=O)Nc2ccc(C)c(Cl)c2)nc2cccnc21	x	-16.8	x	0.4	x
CCOc1ccc2oc(C(=O)NC3CCN(Cc4ccccc4)CC3)c(C)c2c1	-12.3	-17.3	-4.9	-0.4	-14.4
CCCCNC(=O)CSc1nc2n[nH]c(C)c2c(=N)n1-c1ccccc1CC	x	6.9	x	0.6	x
COc1ccc(CNC(=O)c2ccc(CN3C(=O)C(C)=C(c4ccc(C)cc4)S3(=O)=O)cc2)cc1	x	-1.9	x	0.2	x
COc1ccc(-c2nc3ccccc3o2)cc1NC(=O)c1ccc(N2CCC(C)CC2)c([N+](=O)[O-])c1	x	0.4	x	-0.5	x
CCC(CC)NC(=O)CSc1ccc(S(=O)(=O)N2CCCCC2)cn1	-2.5	3.1	-0.3	-0.5	2.6
COC(=O)CN1C(=O)CSc2ccc(S(=O)(=O)Nc3cccc(Cl)c3C)cc21	x	9.3	x	-0.4	x
CCCOC(=O)c1cc(-c2ccc(C=O)o2)ccc1Cl	30.7*	0.0	0.2	-1.7	1.2
CC(=O)Oc1ccc(N2C(=O)CCC2=O)cc1	-0.4	-2.4	-4.1	0.3	1.0
O=C(CCn1cccn1)Nc1ccc(Br)cc1F	x	-12.8	x	0.2	x
O=C(NCc1ccncc1)C(=O)NCC(c1ccco1)N1CCN(c2ccccc2F)CC1 (stereo not given)	1.4	-11.6	7.2	34.3*	-1.2
CC(CC(=O)NCc1ccc(Cl)cc1Cl)CC1=NS(=O)(=O)c2ccccc2N1 (stereo not given)	x	7.5	x	-0.4	x
O=C(NCC1CCCO1)C(=O)NCC(c1ccco1)N1CCN(c2ccc(F)cc2)CC1 (stereo not given)	9.5	5.3	-2.6	1.6	-11.8

Source: PubChem
